Measured values: the OligoGym collection

target: WDR33; test: pooled miR-30 sensor sort-seq; sequence = guide strand; details: shRNA
Note: reference of the scale not given here.

| Sequence | sensor-assay potency score (higher = more potent) |
| --- | --- |
| TTTATTTTGCATCCAAGCCTGC | -0.562 |
| TTAGATTATATCGATCTCGCAT | 0.262 |
| TAGTATGGTCATTTGAGCCTGA | 0.248 |
| TAAACTGTCCCTGTGGACCTGG | -0.115 |
| TTGTAGTCTATGGTTTTTCGGT | -0.753 |
| TAGATTATATCGATCTCGCATT | -0.783 |
| TAGGATTATTCAACATTCCTAT | -0.157 |
| TAGTATATTGTAATGTAGCCAT | -0.402 |

target: WDR34; test: as above; details: shRNA

| Sequence | sensor-assay potency score (higher = more potent) |
| --- | --- |
| TTAAGCGTGCTCCAGTCCCCAT | -1.36 |
| ATACAGACAAGACACCATCTGC | -0.609 |
| TTTCTGGAGATCAAACAGCTGC | -0.424 |
| TTCTTGAGCTTGGTGCTCCGTG | -0.384 |
| TTGAACTCCAGACAGTAGACAG | -1.12 |
| ATACTTGAGGGAGAGCTGCAGC | -0.787 |
| TGCTTGATCAAAACTGTGGGTT | -0.0783 |
| AATTCTTGTTCAGCTCTCGGAT | -0.793 |
| TTGAGGGAGAGCTGCAGCGAAG | -1.68 |
| TTTGCTTGATCAAAACTGTGGG | 0.652 |
| ATCTGCTGCTGCTCGGTCCAGT | -0.627 |
| TTGCTTGATCAAAACTGTGGGT | -0.138 |

target: WDR38; test: as above; details: shRNA

| Sequence | sensor-assay potency score (higher = more potent) |
| --- | --- |
| TTTCCTGTGTTGCAGTCCCAGA | -1.04 |
| TTCTGAGCCTGTGAGCAGCATC | -1.23 |
| TTGACCATGCGGGAATAGCCGG | -1.06 |
| TTTCACTCTCCGCACGGCCAGC | -1.51 |
| TTCAGTTGGATAAGCAGGCTGC | -0.0722 |
| TGACCGTCTCCACACTCCGTTG | -1.74 |
| TTGGTGACCCTTCAGGACCCGC | -1.34 |
| ATATTTGACGTCTAGTCTGATC | -0.981 |
| TTGACGTCTAGTCTGATCGGCA | -0.321 |
| TGAGCCTGTGAGCAGCATCTGG | -1.58 |
| TAGTCTGATCGGCAGCTCCAGA | -1.14 |
| TTTGACGTCTAGTCTGATCGGC | 1.06 |

target: WDR59; test: as above; details: shRNA

| Sequence | sensor-assay potency score (higher = more potent) |
| --- | --- |
| ATAGACAACACACAAAGCGCAG | -1.07 |
| TAACACTGTAACACTGGCCCTG | 0.0657 |
| TTGATCTGTCGATTGCCAGAGT | -0.462 |
| TTGCAGATGGCACACTGCGTGC | -1.5 |
| TAAAGCTAGGATATCGACTATG | -0.97 |
| TACTAGAATTTTATTAGCCAAG | -1.53 |
| TAGACAACACACAAAGCGCAGC | -0.806 |
| TAACCTGCTCCGCAGAACCTGG | -1.45 |
